Measurements taken from the supplement of paper PMC10849652.
The full data set covers some 7,900 targets. This sample favours those with a hit. About 0.6% of all pairs of compound and target were hits.

Assays:
Experiment in all cases: log2 fold change, soluble protein after heating vs DMSO (PISA); higher = thermal stabilisation; K562 cells, 10 uM, 30 min; active = over 0.2 and 3.5 SD of the protein, either way, in both replicates (recomputed)
[1] = compound: C1=CC=C(C=C1)[C@H](COC2=CC3=C(C=C2)NC(=O)N3)NC(=O)C4=CC=CN(C4=O)CC5=CC(=C(C=C5)F)F
Method in brief: (§1)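 Quantification of soluble protein used TMTpro 16plex LC-MS/MS, with channel sums equalised. Samples were the supernatant after 21,000xg for 90 min of pooled aliquots from K562 cells (2×10^6 cells/mL) treated with 10 μM compound for 30 min, heated for 3 min over 48°C-58°C, and extracted in PBS with 0.5% NP-40 at 4°C. Values, from duplicates, describe thermal stability against control samples on a log2 fold-change scale.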

[2] = compound: CC1=C(SC2=C1C(=N[C@H](C3=NN=C(N32)C)CC(=O)N)C4=CC=C(C=C4)Cl)C
Method in brief: as §1

[3] = compound: CC1=C2C(=CC=C1)N=C(N(C2=O)C3=CC=CC=C3C)CN4C=NC5=C(N=CN=C54)N
Method in brief: as §1

[4] = compound: Cc1sc2c(c1C)C(c1ccc(Cl)cc1)=N[C@@H](CC(=O)OC(C)(C)C)c1nnc(C)n1-2
Method in brief: as §1

[5] = compound: c1ccc([C@@H]2C[C@H]2NC2CCNCC2)cc1
Method in brief: as §1

Measured: log2 fold change

XPO5 (UniProt Q9HAV4)
UniProt Q9HAV4, sequence (Q9HAV4 whole entry, looked up): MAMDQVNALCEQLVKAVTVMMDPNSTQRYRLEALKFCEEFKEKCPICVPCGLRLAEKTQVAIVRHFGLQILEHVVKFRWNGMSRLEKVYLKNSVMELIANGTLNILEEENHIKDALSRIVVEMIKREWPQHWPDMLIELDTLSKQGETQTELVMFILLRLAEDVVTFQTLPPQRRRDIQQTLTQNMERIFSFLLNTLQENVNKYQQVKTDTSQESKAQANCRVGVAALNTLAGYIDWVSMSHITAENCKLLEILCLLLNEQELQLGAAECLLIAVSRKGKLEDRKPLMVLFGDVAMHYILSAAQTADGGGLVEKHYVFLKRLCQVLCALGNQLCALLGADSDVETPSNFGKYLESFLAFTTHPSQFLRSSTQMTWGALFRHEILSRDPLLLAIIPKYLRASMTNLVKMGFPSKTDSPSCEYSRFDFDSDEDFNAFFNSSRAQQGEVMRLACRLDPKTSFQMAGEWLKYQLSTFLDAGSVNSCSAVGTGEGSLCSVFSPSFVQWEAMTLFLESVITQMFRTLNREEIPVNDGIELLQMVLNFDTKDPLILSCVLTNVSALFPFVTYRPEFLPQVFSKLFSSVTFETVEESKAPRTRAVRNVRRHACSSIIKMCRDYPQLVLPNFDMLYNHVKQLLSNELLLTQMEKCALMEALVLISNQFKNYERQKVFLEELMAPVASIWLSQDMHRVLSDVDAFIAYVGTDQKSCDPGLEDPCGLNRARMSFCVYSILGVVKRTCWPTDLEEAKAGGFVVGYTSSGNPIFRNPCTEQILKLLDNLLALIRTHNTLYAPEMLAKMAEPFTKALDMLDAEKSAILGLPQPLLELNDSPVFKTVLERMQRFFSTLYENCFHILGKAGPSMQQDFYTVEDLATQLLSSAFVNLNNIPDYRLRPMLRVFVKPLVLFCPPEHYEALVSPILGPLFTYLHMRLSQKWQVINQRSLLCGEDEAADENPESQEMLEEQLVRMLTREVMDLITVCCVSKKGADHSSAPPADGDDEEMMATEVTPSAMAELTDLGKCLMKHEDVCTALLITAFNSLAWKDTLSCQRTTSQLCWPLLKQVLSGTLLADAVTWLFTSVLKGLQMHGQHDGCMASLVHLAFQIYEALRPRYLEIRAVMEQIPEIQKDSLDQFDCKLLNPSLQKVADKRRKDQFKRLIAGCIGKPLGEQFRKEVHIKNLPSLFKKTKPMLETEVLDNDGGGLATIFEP
inactive: [1] -0.037 | [2] 0.042 | [3] 0.02 | [4] -0.024 | [5] -0.01

TRIM4 (UniProt Q9C037)
inactive: [1] -0.049 | [2] -0.014 | [3] 0.254 | [4] -0.04 | [5] -0.038

VAMP7 (UniProt P51809)
inactive: [1] 0.007 | [2] 0.044 | [3] 0.077 | [4] -0.047 | [5] 0.015

WDR75 (UniProt Q8IWA0)
UniProt Q8IWA0, sequence (Q8IWA0 whole entry, looked up): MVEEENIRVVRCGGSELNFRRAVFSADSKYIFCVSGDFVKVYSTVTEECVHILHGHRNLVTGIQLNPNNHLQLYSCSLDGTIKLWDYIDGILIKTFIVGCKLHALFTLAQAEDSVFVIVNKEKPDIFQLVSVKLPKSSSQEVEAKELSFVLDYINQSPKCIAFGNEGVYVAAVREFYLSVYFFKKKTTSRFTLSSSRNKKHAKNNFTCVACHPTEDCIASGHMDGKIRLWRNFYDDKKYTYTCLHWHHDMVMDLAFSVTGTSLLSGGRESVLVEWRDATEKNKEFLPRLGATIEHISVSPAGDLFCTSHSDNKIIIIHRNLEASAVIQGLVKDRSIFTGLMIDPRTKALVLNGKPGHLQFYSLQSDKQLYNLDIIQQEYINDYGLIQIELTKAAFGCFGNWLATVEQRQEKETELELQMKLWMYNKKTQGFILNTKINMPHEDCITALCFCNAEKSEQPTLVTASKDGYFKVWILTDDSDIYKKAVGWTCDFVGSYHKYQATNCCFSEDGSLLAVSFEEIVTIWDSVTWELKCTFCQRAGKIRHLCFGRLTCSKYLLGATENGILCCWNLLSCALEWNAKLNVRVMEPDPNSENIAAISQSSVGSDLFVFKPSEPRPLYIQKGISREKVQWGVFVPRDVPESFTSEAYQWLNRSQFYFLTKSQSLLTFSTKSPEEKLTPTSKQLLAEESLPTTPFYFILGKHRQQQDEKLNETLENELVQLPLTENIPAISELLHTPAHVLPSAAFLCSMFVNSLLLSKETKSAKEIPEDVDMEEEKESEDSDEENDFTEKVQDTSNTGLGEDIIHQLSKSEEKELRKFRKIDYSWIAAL
inactive: [1] -0.031 | [2] -0.24 | [3] 0.002 | [4] 0.304 | [5] -0.089

UBR2 (UniProt Q8IWV8)
inactive: [1] -0.16 | [2] 0.04 | [3] 0.009 | [4] -0.014 | [5] -0.28

TXNL1 (UniProt O43396)
inactive: [1] 0.005 | [2] 0.051 | [3] 0.056 | [4] -0.01 | [5] 0.015

VPS18 (UniProt Q9P253)
inactive: [1] 0.014 | [2] -0.052 | [3] -0.03 | [4] -0.03 | [5] 0.004

UBA1 (UniProt P22314)
inactive: [1] -0.162 | [2] 0.044 | [3] 0.134 | [4] 0.044 | [5] -0.08

VKORC1 (UniProt Q9BQB6)
inactive: [1] -0.058 | [2] 0.132 | [3] 0.083 | [4] -0.183 | [5] -0.012

UHRF1BP1L (UniProt A0JNW5)
UniProt A0JNW5, sequence (A0JNW5 whole entry, looked up): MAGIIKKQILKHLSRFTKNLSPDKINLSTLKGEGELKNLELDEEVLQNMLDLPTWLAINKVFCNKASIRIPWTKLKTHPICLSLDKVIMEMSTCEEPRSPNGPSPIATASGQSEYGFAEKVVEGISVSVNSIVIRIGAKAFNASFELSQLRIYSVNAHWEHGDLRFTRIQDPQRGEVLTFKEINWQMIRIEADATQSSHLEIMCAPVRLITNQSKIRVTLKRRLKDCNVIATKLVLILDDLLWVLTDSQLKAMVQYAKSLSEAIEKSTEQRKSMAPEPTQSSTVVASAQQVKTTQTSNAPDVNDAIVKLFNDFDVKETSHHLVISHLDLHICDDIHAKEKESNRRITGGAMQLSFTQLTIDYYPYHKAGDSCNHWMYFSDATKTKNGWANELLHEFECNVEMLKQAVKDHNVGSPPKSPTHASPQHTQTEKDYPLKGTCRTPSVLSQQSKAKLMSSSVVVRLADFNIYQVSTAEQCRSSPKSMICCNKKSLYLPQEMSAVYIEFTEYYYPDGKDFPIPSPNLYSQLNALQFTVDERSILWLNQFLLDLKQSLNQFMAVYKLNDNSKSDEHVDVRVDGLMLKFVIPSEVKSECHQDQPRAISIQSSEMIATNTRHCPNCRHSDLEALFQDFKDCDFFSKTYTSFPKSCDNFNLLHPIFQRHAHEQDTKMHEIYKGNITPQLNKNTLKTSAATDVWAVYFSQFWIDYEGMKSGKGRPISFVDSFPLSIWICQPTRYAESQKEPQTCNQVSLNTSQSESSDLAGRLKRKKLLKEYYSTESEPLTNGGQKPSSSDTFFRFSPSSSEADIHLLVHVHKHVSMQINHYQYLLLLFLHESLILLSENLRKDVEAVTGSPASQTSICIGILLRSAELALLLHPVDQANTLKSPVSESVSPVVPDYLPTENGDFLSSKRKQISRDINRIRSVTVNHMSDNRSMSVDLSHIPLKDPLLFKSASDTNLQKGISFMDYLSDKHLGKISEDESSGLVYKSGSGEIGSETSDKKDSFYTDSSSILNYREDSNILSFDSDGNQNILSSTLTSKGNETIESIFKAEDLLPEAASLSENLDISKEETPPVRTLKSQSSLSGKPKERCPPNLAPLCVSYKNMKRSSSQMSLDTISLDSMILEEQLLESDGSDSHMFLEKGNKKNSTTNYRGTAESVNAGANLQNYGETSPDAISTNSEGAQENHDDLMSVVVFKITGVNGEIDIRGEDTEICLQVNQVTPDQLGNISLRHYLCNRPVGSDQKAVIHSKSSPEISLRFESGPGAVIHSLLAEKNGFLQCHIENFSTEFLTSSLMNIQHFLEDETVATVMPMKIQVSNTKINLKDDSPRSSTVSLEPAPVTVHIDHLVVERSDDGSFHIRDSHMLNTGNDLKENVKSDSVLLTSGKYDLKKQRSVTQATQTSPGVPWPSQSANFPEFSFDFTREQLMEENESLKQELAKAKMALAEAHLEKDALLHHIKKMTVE
inactive: [1] 0.024 | [2] 0.099 | [3] 0.05 | [4] -0.027 | [5] -0.018

TXN2 (UniProt Q99757)
inactive: [1] 0.027 | [2] 0.144 | [3] 0.039 | [4] -0.079 | [5] -0.067

TSEN2 (UniProt Q8NCE0)
inactive: [1] -0.05 | [2] 0 | [3] 0.044 | [4] -0.027 | [5] 0.03

VPS72 isoform 2 (UniProt Q15906)
inactive: [1] 0.123 | [2] -0.106 | [3] 0.055 | [4] 0.05 | [5] -0.013

UBE2E3 (UniProt Q969T4)
UniProt Q969T4, sequence (Q969T4 whole entry, looked up): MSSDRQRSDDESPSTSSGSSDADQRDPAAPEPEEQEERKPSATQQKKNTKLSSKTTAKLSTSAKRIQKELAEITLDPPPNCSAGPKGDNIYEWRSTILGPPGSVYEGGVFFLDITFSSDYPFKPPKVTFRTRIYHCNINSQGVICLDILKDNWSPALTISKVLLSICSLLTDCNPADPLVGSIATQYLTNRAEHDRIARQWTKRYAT
inactive: [1] -0.076 | [2] 0.119 | [3] 0.115 | [4] -0.088 | [5] -0.023

XPNPEP3 (UniProt Q9NQH7)
inactive: [1] -0.004 | [2] 0.018 | [3] 0.07 | [4] -0.009 | [5] 0.006

VRK2 (UniProt Q86Y07)
inactive: [1] 0.001 | [2] 0.004 | [3] 0.011 | [4] 0.005 | [5] -0.083

TRIP10 isoform 2 (UniProt Q15642)
inactive: [1] -0.039 | [2] 0.085 | [3] 0.222 | [4] 0.03 | [5] -0.026

XPOT (UniProt O43592)
inactive: [1] -0.028 | [2] 0.06 | [3] 0.083 | [4] -0.002 | [5] -0.001

UCHL5 isoform 3 (UniProt Q9Y5K5)
UniProt Q9Y5K5, sequence (Q9Y5K5 whole entry, looked up): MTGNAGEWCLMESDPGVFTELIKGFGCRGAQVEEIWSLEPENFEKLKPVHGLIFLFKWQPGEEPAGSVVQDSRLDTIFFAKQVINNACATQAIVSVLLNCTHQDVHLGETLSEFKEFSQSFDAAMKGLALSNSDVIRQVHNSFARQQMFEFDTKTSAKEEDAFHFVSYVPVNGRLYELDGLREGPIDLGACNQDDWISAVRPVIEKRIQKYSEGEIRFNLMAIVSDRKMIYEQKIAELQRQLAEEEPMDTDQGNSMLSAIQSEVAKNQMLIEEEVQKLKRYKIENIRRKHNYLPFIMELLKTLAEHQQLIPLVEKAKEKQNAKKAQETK
inactive: [1] 0.021 | [2] 0.232 | [3] -0.123 | [4] 0.069 | [5] 0.167

UQCR10 (UniProt Q9UDW1)
UniProt Q9UDW1, sequence (Q9UDW1 whole entry, looked up): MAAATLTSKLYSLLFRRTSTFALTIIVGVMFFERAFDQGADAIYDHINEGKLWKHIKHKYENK
inactive: [1] -0.032 | [2] 0.036 | [3] 0.142 | [4] -0.131 | [5] -0.009

XIAP (UniProt P98170)
inactive: [1] 0.05 | [2] 0.003 | [3] 0 | [4] 0.048 | [5] 0.002

WDCP (UniProt Q9H6R7)
UniProt Q9H6R7, sequence (Q9H6R7 whole entry, looked up): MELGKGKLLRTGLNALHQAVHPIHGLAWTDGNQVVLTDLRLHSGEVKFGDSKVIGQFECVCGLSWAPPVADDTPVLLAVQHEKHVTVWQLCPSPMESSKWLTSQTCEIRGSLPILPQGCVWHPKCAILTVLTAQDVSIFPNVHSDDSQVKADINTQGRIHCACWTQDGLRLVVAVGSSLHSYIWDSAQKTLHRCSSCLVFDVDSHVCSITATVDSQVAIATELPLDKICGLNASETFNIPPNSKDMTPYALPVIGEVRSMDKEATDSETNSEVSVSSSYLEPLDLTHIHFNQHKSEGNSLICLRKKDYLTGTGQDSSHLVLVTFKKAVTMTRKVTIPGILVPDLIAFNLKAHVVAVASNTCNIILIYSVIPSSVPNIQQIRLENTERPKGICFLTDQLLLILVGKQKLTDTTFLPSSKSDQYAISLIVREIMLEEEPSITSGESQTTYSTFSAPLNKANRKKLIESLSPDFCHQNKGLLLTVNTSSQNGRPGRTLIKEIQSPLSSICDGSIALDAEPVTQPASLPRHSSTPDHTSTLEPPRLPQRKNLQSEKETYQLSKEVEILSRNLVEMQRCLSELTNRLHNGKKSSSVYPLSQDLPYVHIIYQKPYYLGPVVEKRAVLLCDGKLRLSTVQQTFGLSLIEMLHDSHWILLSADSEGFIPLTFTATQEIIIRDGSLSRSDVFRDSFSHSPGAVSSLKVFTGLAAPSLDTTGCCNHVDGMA
inactive: [1] 0.013 | [2] 0 | [3] -0.015 | [4] 0.039 | [5] 0.145

USP25 isoform 3 (UniProt Q9UHP3)
inactive: [1] -0.02 | [2] 0.024 | [3] 0.068 | [4] -0.007 | [5] -0.007

TNNC2 (UniProt P02585)
UniProt P02585, sequence (P02585 whole entry, looked up): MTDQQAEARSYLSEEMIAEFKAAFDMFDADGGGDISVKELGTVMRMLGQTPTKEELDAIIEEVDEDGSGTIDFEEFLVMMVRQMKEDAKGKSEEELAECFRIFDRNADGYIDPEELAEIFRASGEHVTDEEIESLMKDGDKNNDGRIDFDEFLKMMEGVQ
inactive: [1] 0.043 | [2] 0.004 | [3] 0.06 | [4] -0.624 | [5] 0.031
